# Laboratory results taken from article PMC12864922, “TDP-43 directly inhibits mRNA accumulation in neurites through modulation of mRNA stability”.
# Positions count from the first letter of the chain named. Whole data set: some 9,900 sequences, median “r (bound/input frequency ratio)” near 0.7, cut for the highest 2% near 6.5. Many of the other results were omitted from the sample, so the highest values are more common in it than they were.
# B1: ENSMUSG00000061578.324|Ksr2|150:154 (ssRNA)
# RNA: GGGAGUUCUACAGUCCGACGAUCGCUUCGAUAUCCGCAUGCUAGUAGCUCAAUGACCCAGUGGGUCACAGUUCUAGGCGCUCCAAGGAAGCCAGGGGAGGGGGACUCCUCAGGAAGGAGUGACCAGUCACCUGCCUCCCAGGGUUCUGCCUUGCCCUUAAGCUAGGGUCCUUCAAGCAUCCACAGACUUAGACACACGUGGUAACAUGCUUGUAAUCCUGGCACUCUGGAGGCUGAGGCAGGAGGAUAACAAGUCUAGACUAUAUAUGAUUUCUGAGGGUCUGUUAGUGAAUAAGUACCUGGACUCUUGCGGUCGCACUAGUGUGGAAUUCUCGGGUGUCAAGG
# B2: ENSMUSG00000032194.275|Kank2 (ssRNA)
# RNA: GGGAGUUCUACAGUCCGACGAUCGCUUCGAUAUCCGCAUGCUAAUAAAUGAAUAGAUGGAUGGAUGAAUGAACAGAUAGAUGAAUGGAUGGAUGGACAGGUGGGUGGAUGGAUGGGUGGACGGAUGAGUGUGGGGUGGGUGGAUGGAUAAAUGAGCAAUGGAUGAGAAACUGGGUUGGCUGGUGGGUAGAUGUCAUGAUGGAGUCUUUGCACGUGUAUGAAACAGAAAACCAAACUUCAGGACAGACAGCUGCUGGUGUCUCUGGAUGCUCACAGCCUAGGGCACAUUUGAAAGGUCGUGCUCCUCUUGCGGUCGCACUAGUGUGGAAUUCUCGGGUGUCAAGG
# B3: ENSMUSG00000032194.277|Kank2 (ssRNA)
# RNA: GGGAGUUCUACAGUCCGACGAUCGCUUCGAUAUCCGCAUGCUAAUGGAUGGAUGAAUGAACAGAUAGAUGAAUGGAUGGAUGGACAGGUGGGUGGAUGGAUGGGUGGACGGAUGAGUGUGGGGUGGGUGGAUGGAUAAAUGAGCAAUGGAUGAGAAACUGGGUUGGCUGGUGGGUAGAUGUCAUGAUGGAGUCUUUGCACGUGUAUGAAACAGAAAACCAAACUUCAGGACAGACAGCUGCUGGUGUCUCUGGAUGCUCACAGCCUAGGGCACAUUUGAAAGGUCGUGCUCUGAGCUGAGCCCCUCUUGCGGUCGCACUAGUGUGGAAUUCUCGGGUGUCAAGG
# B4: ENSMUSG00000032194.273|Kank2|97:101;184:188 (ssRNA)
# RNA: GGGAGUUCUACAGUCCGACGAUCGCUUCGAUAUCCGCAUGCUAGUGGAUGGAUGCAUAAAUGAAUAGAUGGAUGGAUGAAUGAACAGAUAGAUGAAUGGAUGGAUGGACAGGUGGGUGGAUGGAUGGGUGGACGGAUGACACACGGGUGGGUGGAUGGAUAAAUGAGCAAUGGAUGAGAAACUGGGUUGGCUGGUGGGUAGAUGUCAUGAUGGAGUCUUUGCACGUCAUACAAACAGAAAACCAAACUUCAGGACAGACAGCUGCUGGUGUCUCUGGAUGCUCACAGCCUAGGGCACAUUUGACUCUUGCGGUCGCACUAGUGUGGAAUUCUCGGGUGUCAAGG
# B5: ENSMUSG00000032194.279|Kank2 (ssRNA)
# RNA: GGGAGUUCUACAGUCCGACGAUCGCUUCGAUAUCCGCAUGCUAAUGAACAGAUAGAUGAAUGGAUGGAUGGACAGGUGGGUGGAUGGAUGGGUGGACGGAUGAGUGUGGGGUGGGUGGAUGGAUAAAUGAGCAAUGGAUGAGAAACUGGGUUGGCUGGUGGGUAGAUGUCAUGAUGGAGUCUUUGCACGUGUAUGAAACAGAAAACCAAACUUCAGGACAGACAGCUGCUGGUGUCUCUGGAUGCUCACAGCCUAGGGCACAUUUGAAAGGUCGUGCUCUGAGCUGAGCCCUGAGUUCCAGCCCUCUUGCGGUCGCACUAGUGUGGAAUUCUCGGGUGUCAAGG
# B6: ENSMUSG00000032194.278|Kank2 (ssRNA)
# RNA: GGGAGUUCUACAGUCCGACGAUCGCUUCGAUAUCCGCAUGCUAGGAUGAAUGAACAGAUAGAUGAAUGGAUGGAUGGACAGGUGGGUGGAUGGAUGGGUGGACGGAUGAGUGUGGGGUGGGUGGAUGGAUAAAUGAGCAAUGGAUGAGAAACUGGGUUGGCUGGUGGGUAGAUGUCAUGAUGGAGUCUUUGCACGUGUAUGAAACAGAAAACCAAACUUCAGGACAGACAGCUGCUGGUGUCUCUGGAUGCUCACAGCCUAGGGCACAUUUGAAAGGUCGUGCUCUGAGCUGAGCCCUGAGUUCUCUUGCGGUCGCACUAGUGUGGAAUUCUCGGGUGUCAAGG
# B7: ENSMUSG00000032194.274|Kank2 (ssRNA)
# RNA: GGGAGUUCUACAGUCCGACGAUCGCUUCGAUAUCCGCAUGCUAGGAUGCAUAAAUGAAUAGAUGGAUGGAUGAAUGAACAGAUAGAUGAAUGGAUGGAUGGACAGGUGGGUGGAUGGAUGGGUGGACGGAUGAGUGUGGGGUGGGUGGAUGGAUAAAUGAGCAAUGGAUGAGAAACUGGGUUGGCUGGUGGGUAGAUGUCAUGAUGGAGUCUUUGCACGUGUAUGAAACAGAAAACCAAACUUCAGGACAGACAGCUGCUGGUGUCUCUGGAUGCUCACAGCCUAGGGCACAUUUGAAAGGUCCUCUUGCGGUCGCACUAGUGUGGAAUUCUCGGGUGUCAAGG
# B8: ENSMUSG00000032194.276|Kank2 (ssRNA)
# RNA: GGGAGUUCUACAGUCCGACGAUCGCUUCGAUAUCCGCAUGCUAGAAUAGAUGGAUGGAUGAAUGAACAGAUAGAUGAAUGGAUGGAUGGACAGGUGGGUGGAUGGAUGGGUGGACGGAUGAGUGUGGGGUGGGUGGAUGGAUAAAUGAGCAAUGGAUGAGAAACUGGGUUGGCUGGUGGGUAGAUGUCAUGAUGGAGUCUUUGCACGUGUAUGAAACAGAAAACCAAACUUCAGGACAGACAGCUGCUGGUGUCUCUGGAUGCUCACAGCCUAGGGCACAUUUGAAAGGUCGUGCUCUGAGCUCUCUUGCGGUCGCACUAGUGUGGAAUUCUCGGGUGUCAAGG
# B9: ENSMUSG00000032194.272|Kank2|103:107;190:194 (ssRNA)
# RNA: GGGAGUUCUACAGUCCGACGAUCGCUUCGAUAUCCGCAUGCUAGGGUGGGUGGAUGGAUGCAUAAAUGAAUAGAUGGAUGGAUGAAUGAACAGAUAGAUGAAUGGAUGGAUGGACAGGUGGGUGGAUGGAUGGGUGGACGGAUGACACACGGGUGGGUGGAUGGAUAAAUGAGCAAUGGAUGAGAAACUGGGUUGGCUGGUGGGUAGAUGUCAUGAUGGAGUCUUUGCACGUCAUACAAACAGAAAACCAAACUUCAGGACAGACAGCUGCUGGUGUCUCUGGAUGCUCACAGCCUAGGGCACCUCUUGCGGUCGCACUAGUGUGGAAUUCUCGGGUGUCAAGG
# B10: ENSMUSG00000032194.274|Kank2|91:95;178:182 (ssRNA)
# RNA: B7 RNA with G134C, U135A, G136C, U137A, G138C, G221C, U222A, A223U, U224A, G225C
# Biological target: TDP-43 (Homo sapiens, UniProt Q13148 1-414)
# Sequence (Q13148 whole entry): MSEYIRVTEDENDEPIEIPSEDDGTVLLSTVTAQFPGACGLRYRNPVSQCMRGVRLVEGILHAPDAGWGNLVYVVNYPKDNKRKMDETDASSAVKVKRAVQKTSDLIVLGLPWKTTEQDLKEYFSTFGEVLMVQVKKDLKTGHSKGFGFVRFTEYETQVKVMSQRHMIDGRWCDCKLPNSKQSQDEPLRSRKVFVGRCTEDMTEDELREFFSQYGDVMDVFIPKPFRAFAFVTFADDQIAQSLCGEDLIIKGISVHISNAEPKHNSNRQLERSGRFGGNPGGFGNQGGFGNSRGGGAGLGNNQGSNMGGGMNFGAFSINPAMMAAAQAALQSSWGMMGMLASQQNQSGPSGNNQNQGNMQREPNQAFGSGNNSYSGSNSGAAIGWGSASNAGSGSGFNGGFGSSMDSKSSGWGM
# Test: RNA Bind-n-Seq with designed 260-mer pool; 25 mM Tris-HCl, 150 mM KCl, 3 mM MgCl2, BSA (printed 500 mg/mL), 20 units/mL SUPERase IN; pH not stated; 500 nM RNA pool, 1 h, 4 C; TDP-43 5, 50, 500 nM; high values mean tight binding
# Settings: protein: recombinant; tags: SBP (GST cleaved off with PreScission; pGEX-GST-SBP)
# How it was run: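 Recombinant SBP-tagged TDP-43 at 5, 50 or 500 nM was captured on streptavidin beads, then incubated 1 h at 4 °C with 500 nM of an in vitro-transcribed 260-nt 3′ UTR oligo pool in 25 mM Tris-HCl, 150 mM KCl, 3 mM MgCl2, BSA and SUPERase IN. Bound RNA was washed, eluted with biotin, reverse transcribed, PCR-amplified and sequenced. Binding is R, each oligo's mapped-read-normalized abundance in the bound sample divided by its abundance in input. Duplicates used two independent protein batches.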
row,Binder,binding signal
1,B1,0.658 R (bound/input frequency ratio)
2,B2,7.07 R (bound/input frequency ratio)
3,B3,7.21 R (bound/input frequency ratio)
4,B4,6.83 R (bound/input frequency ratio)
5,B5,5.39 R (bound/input frequency ratio)
6,B6,5.8 R (bound/input frequency ratio)
7,B7,6.07 R (bound/input frequency ratio)
8,B8,6.02 R (bound/input frequency ratio)
9,B9,5.68 R (bound/input frequency ratio)
10,B10,5.59 R (bound/input frequency ratio)
